Our source for the growth values is PubChem BioAssay (NCI).

What all share (experiment): NCI-60 one-dose screen, 48 h (100 = growth as untreated, 0 = no growth, -100 = all killed)
What all share (conditions): 10 µM

In assay [1] the test system is RPMI-8226 leukemia.
Assay [2] concerns OVCAR-8 ovarian.
For assay [3], the system named is OVCAR-5 ovarian.
Assay [4] relates to OVCAR-4 ovarian.
In assay [5] the test system is SK-OV-3 ovarian.
The test system of assay [6] is IGROV1 ovarian.
Assay [7] relates to OVCAR-3 ovarian.
Assay [8] concerns HS 578T breast.
In assay [9] the test system is NCI/ADR-RES ovarian.

Compounds without any hit were thinned out: in the full panel of roughly 83,000, 20% have a hit.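 Activity criterion: percent growth below 10, measured after cells in 96-well plates were exposed to a single compound concentration for 48 hours.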 A number with no mark means an inactive call. Activity calls are given as the source filed them.

`O=C(c1ccc(O)cc1)C1[C@H](c2ccc(Br)cc2)[C@@H](c2ccccc2)NC12C(=O)Nc1ccccc12` (some centres undefined): the growth in assay [1] is 23%; in assay [2], 32.4%; in assay [3], 58.7%; in [4] it was 34.1%; in [5] it was 77.3%; in assay [6] it was 25.8%. In addition, the growth in [7] is 15%; in assay [8] it was 28.5%; in assay [9] it was 22.4%.

As for `CS(=O)(=O)Nc1ccc(-c2ccc3c(c2)ncn3-c2ccc(NC(=O)Nc3ccc(Br)cc3)cc2)cc1`, the growth is -24% (active) in assay [1]; 17.1% in assay [2]; 20.1% in assay [3]; 18.1% in assay [4]; 1.06% (active) in [5]; 26.7% in [6]. Further, the growth was 5.29% (active) in assay [7], 0.433% (active) in assay [8] and 59.8% in assay [9].

`CCCCCCCCCCCCCCCCCCCC(=O)NCCc1c[nH]c2ccc(OC(=O)NOCCOCCOCCOCCOCCOCCOCCOCCOCCOCCOCCOCCOCCOCCOCCOCCOCCOCCOCCOCCOCCOCCOC)cc12`: the growth in assay [1] is -29.5% (active); in assay [2], 7.17% (active); in assay [3], -5.89% (active); in [4], 29.8%; in assay [5], -10.1% (active); in assay [6] it was 18.9%. Moreover, the growth in assay [7] is 11.8%; in [8], -18.9% (active); in assay [9], 89.3%.

In the case of `COc1ccccc1[C@H]1C(C(=O)c2ccc(O)cc2)C2(N[C@@H]1c1ccccc1)C(=O)Nc1ccc(Br)cc12` (some centres undefined), the growth was 30.3% in [1]; 37.5% in assay [2]; 62.7% in assay [3]; 41.1% in assay [4]; 61.4% in [5]; 19.2% in [6]. For the same compound, the growth in assay [7] is -29.1% (active); in assay [8], 36.3%; in assay [9], 57.7%.

For the compound `O=C(Nc1cccc(-c2cn(-c3ccc4oc(=O)ccc4c3)nn2)c1)Nc1cc(C(F)(F)F)cc(C(F)(F)F)c1`, the growth in [1] is 6.66% (active); in assay [2], 34.6%; in assay [3], 66.4%; in assay [4], 7.53% (active); in assay [5] it was 36.5%; in assay [6], 29.9%. Besides, the growth was 16.2% in [7], 27.7% in assay [8] and 50.4% in assay [9].

Take `O=C1Nc2ccc(F)cc2/C1=C/c1cccc(OCc2ccccn2)c1`: the growth was 18.6% in [1]; 25.7% in assay [2]; 60.4% in assay [3]; 61.3% in assay [4]; 69.6% in [5]; 41.9% in assay [6]. The growth in [7] was 27%; in assay [8] it was -6.56% (active).

Take `C[C@H]1[C@H](C)CC[C@]2(COC(=O)CCC(=O)NCC#CCN3CCNCC3)CC[C@]3(C)C(=CC[C@@H]4[C@@]5(C)CCCNC(C)(C)[C@@H]5CC[C@]43C)[C@H]12`: the growth in assay [1] is -22.9% (active); in assay [2], 69%; in [3] it was 53.8%; in assay [4] it was 66.1%; in assay [5], 51.4%; in assay [6], 44.3%. Further, the growth in assay [7] is 75.6%; in assay [8] it was 60.8%; in assay [9], 66.9%.

Turning to `Cc1ccc(-c2nc3ccc(C(=O)N=Nc4c(O)[nH]c5ccc(Cl)cc45)cc3[nH]2)cc1`, the growth was 32.6% in [1]; -33.9% (active) in [2]; 18.2% in [3]; -63.6% (active) in assay [4]; 30.7% in assay [5]; 18.1% in assay [6]. Moreover, the values for the growth in [7], in [8] and in assay [9] were -47.2% (active), -0.441% (active) and 54.1%, respectively.

As for `Cc1ccc(/C=C(\C#N)n2nnc3c(F)cccc32)cc1`, the growth in assay [1] was 6.26% (active); in assay [2], -70.7% (active); in assay [3] it was -7.34% (active); in assay [4], 51.2%; in [5] it was 29.5%; in [6], 8.21% (active). For the same compound, the growth in [7] was 0.864% (active); in [8], 29.2%; in assay [9], 12.9%.

With `O=c1oc2ccc(-c3ccc(F)cc3F)cc2c(=O)n1-c1ccc(F)cc1`, the growth is -26.9% (active) in assay [1]; 14.7% in assay [2]; 50.8% in assay [3]; 10.8% in assay [4]; -11% (active) in assay [5]; 23.5% in [6]. Moreover, the growth was 3.4% (active) in assay [7], -0.922% (active) in assay [8] and -16.9% (active) in [9].

For the compound `COc1ccc2nc(Cl)c(-c3cc(-c4ccccc4)nc(N)n3)cc2c1`, the growth in [1] was -27% (active); in assay [2], -68.4% (active); in assay [3], 51.4%; in assay [4], 83.7%; in [5] it was 95.1%; in [6], 52.5%. The growth is 12.1% in assay [7], 59.3% in assay [8] and -43.1% (active) in assay [9].

`C=C[C@H]1[C@H](O[C@@H]2OC(CO)[C@@H](O)[C@H](O)C2OC(=O)c2c(O)cc(O)cc2-c2cccc(O)c2)OC=C2C(=O)OCC[C@H]21` (some centres undefined): the growth in assay [1] was 106%; in assay [2] it was 102%; in [3], 100%; in assay [4] it was 108%; in assay [5], 95.7%; in [6], 101%. The growth in assay [7] was 112%; in assay [8], 99.7%; in [9] it was 102%.

For the compound `O=C1CCC(N2Cc3c(C#CCCCNC(=O)c4ccc(NC(=O)[C@@H]5NC6(CCCCC6)[C@@]6(C(=O)Nc7cc(Cl)ccc76)[C@H]5c5cccc(Cl)c5F)cc4)cccc3C2=O)C(=O)N1` (some centres undefined), the growth in [1] was 43.7%; in [2] it was 69%; in assay [3], 76.6%; in [4], 56.5%; in assay [5], 74.2%; in assay [6], 11.7%. For the same compound, the growth was 72.3% in [7], 46.2% in assay [8] and 85.7% in [9].

Consider `CCCCCc1ccc(S(=O)(=O)Nc2cc(-c3csc(N(C)C(C)=O)n3)ccc2N2CCN(C)CC2)cc1`, for which the growth in [1] was -9.26% (active); in assay [2], 36%; in assay [3] it was 68%; in [4] it was 11.6%; in [5], 21.4%; in assay [6], 48%. The growth was 60.2% in assay [7] and 28.7% in assay [8].
